Assay outcomes (PubChem BioAssay)
FMDV antiviral – blocks foot and mouth disease virus | FMDV antiviral cell-based qHTS | Potency, µM (top dose mostly 57.9 µM), most hits filed as inhibitors | 410,000 compounds, 1.2% hits | AID 1159524; calls by dose curve; tested in HEK293T cells; further: read-out not given here; nearly all actives have a fitted effect of over 45% in size
Sm TGR inh – S. mansoni TGR enzyme inhibition; purified TGR, DTNB reduction, TNB absorbance 405 nm; 360,000 compounds, 3% hits; Potency, µM (titrated, usually from 114 µM), most hits filed as inhibitors; Q962Y6; further: nearly all actives have a fitted effect of over 60% in size
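Kinetic colorimetric format: TGR-catalysed, NADPH-driven DTNB reduction monitored via TNB absorbance. Enzyme dispensed at 20 nM; compound exposure 15 min at room temperature before reaction start.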
TbPYK inhibitor – blocks Trypanosoma brucei pyruvate kinase | Q57TT1 | Potency, µM (top dose mostly 76.8 µM), usual class: inhibitors | TbPYK enzyme, Kinase-Glo Plus ATP luminescence, 45 min | 410,000 compounds, 0.12% hits | AID 624173; further: nearly all actives have a fitted effect of over 50% in size
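Activity of T. brucei pyruvate kinase was followed by Kinase-Glo Plus luminescence after the enzyme reacted 45 min at room temperature with 130 uM ADP (final) and substrate. Test compounds were added before ADP at multiple concentrations.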
FBPA Giardia inh – blocks Giardia fructose-bisphosphate aldolase activity; purified Giardia FBPA; Potency, µM (titrated, usually from 59.6 µM), actives largely listed as inhibitors; 290,000 compounds, 0.71% hits; further: nearly all actives have a fitted effect of over 55% in size
Target sequence (A8B2U2 whole entry, looked up): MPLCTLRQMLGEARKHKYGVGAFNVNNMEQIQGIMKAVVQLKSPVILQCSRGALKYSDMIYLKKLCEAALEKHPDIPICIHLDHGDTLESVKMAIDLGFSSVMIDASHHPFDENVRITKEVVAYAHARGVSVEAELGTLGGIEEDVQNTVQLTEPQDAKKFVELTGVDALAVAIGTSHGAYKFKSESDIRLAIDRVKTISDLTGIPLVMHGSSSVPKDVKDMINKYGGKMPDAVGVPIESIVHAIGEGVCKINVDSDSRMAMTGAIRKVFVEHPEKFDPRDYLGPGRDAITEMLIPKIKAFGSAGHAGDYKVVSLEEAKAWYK
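Giardia FBPA (40 nM reagent) was preincubated 10 min at RT with compound (up to 57.5 uM final), then substrate plus GAPDH/TPI/NAD/arsenate coupling system with diaphorase/resazurin was added; resorufin fluorescence (525/598 nm) was read after 20 min.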
HCMV inh – human cytomegalovirus inhibition; HFF cells, HCMV-luciferase reporter, 72 h; stronger effect = lower value; activity change, negative = inhibition, % at 57.5 µM; 410,000 compounds, 4.5% hits; AID 1259415; in the data active means activity change below about -60%; inconclusive means no clear call, values can overlap the other calls; inactive means above about -39%
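HFF cells seeded 16 h at 37C, treated with compounds, infected with luciferase-reporter HCMV at MOI 1 PFU/cell; luciferase read at 72 h post infection, normalized to buffer-only and Salinomycin controls.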
RE007 growth inh – less growth of the S. pombe RE007 Vpr strain; S. pombe RE007 Vpr strain, BacTiter-Glo ATP luminescence, 24 h; Potency, µM (titrated, usually from 92.2 µM), actives largely listed as inhibitors; 360,000 compounds, 0.21% hits; AID 651644; active means well fitted falling curve with a large enough effect; inconclusive means small, poorly fitted or top-dose-only effect; inactive means no such curve, though single readings can be large or run the other way; further: nearly all actives have a fitted effect of over 50% in size
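Fission yeast strain RE007, carrying one chromosomally integrated HIV-1 vpr copy, was seeded at OD 0.01 in PMG+AL medium with 23 nL pinned compound. After 24 h at 30 °C and 99% humidity, viability was read by BacTiter-Glo luminescence.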
Large screens that a line does not name were inactive. The list is not random: actives were taken first. Their share in the collection is about 7.7%. Unless noted, the call rests on the fitted dose curve; in most records, active means well fitted curve in the direction sought with a large enough effect; inconclusive means small, poorly fitted or top-dose-only effect, or another doubt; inactive means no such curve, though single readings can be large; an effect the other way counts as inactive or inconclusive.

C=CCN(CC=C)c1cnn(-c2nc3ccccc3[nH]2)c(=O)c1Cl	none
COC(=O)[C@@H]1[C@@H](CO)[C@@H]2Cn3c(cccc3=O)[C@H]1N2Cc1ccccc1OC	none (no result: FMDV antiviral, Sm TGR inh, TbPYK inhibitor, FBPA Giardia inh, RE007 growth inh)
COc1ccccc1Nc1c2ccccc2nc2ccccc12	FMDV antiviral inconclusive, HCMV inh -98.7
Cc1ccc(C2CC(=O)C=C(NCc3ccccc3)C2)cc1 (stereo unspecified)	none
COc1ccc(Cn2c(SCc3ccc(C(=O)NC(C)c4ccccc4)cc3)nc3cccnc32)cc1 (stereo unspecified)	none (no result: FBPA Giardia inh, RE007 growth inh)
O=C(/C=C/c1cccnc1)c1ccc(O)cc1	Sm TGR inh 44.7µM, HCMV inh -87.8
CCCOc1ccc(/C=C/C(=O)Nc2ccc([N+](=O)[O-])cc2C)cc1OC	HCMV inh -96
CCOc1ccc(NC(=O)CC2C(=O)N(c3ccccc3)C(=O)N2Cc2ccco2)cc1 (stereo unspecified)	Sm TGR inh 45µM
COc1cc(/C=C/[N+](=O)[O-])ccc1OC(=O)c1cc2ccccc2oc1=O	Sm TGR inh inconclusive, FBPA Giardia inh inconclusive, HCMV inh -72
COc1cc2nc(N3CCN(C(=O)OCc4ccccc4)C(C(=O)NC(C)(C)C)C3)nc(N)c2cc1OC (stereo unspecified)	none (no result: FMDV antiviral, Sm TGR inh, TbPYK inhibitor, HCMV inh, RE007 growth inh)
CCCCNC(=O)c1ccc2c(c1)NC(=O)C(CS(=O)(=O)Cc1cccc(C)c1)N2 (stereo unspecified)	none (no result: FBPA Giardia inh, RE007 growth inh)
CC(C)CC(N)c1csc(NC(=O)Nc2ccccc2Cc2ccccc2)n1 (stereo unspecified)	none (no result: Sm TGR inh, FBPA Giardia inh)
CCOC(=O)c1sc(N(Cc2ccccc2)C(=O)CCl)nc1C	FMDV antiviral inconclusive, Sm TGR inh 25µM (no result: FBPA Giardia inh)
CC(C)(C)OC(=O)NCc1ccc(CNC(=O)c2ncn(Cc3ccccc3)c2C(=O)NCc2ccc(CNC(=O)OC(C)(C)C)cc2)cc1	none (no result: Sm TGR inh, FBPA Giardia inh)
COc1c(C)cc(Br)cc1C(=O)Nc1ccc(Cc2ccncc2)cc1	FMDV antiviral inconclusive, HCMV inh -72
Cc1cc(=O)c(C(=O)O)c(C)n1-c1ccccc1	HCMV inh -62 (no result: Sm TGR inh, FBPA Giardia inh)
CCc1ccc(OCC(O)CN2CCC(CN3C(=O)c4cccc5cccc(c45)C3=O)CC2)cc1 (stereo unspecified)	none
Cc1ccc(NC(=O)CSc2n[nH]c(C)c2[N+](=O)[O-])cc1C	HCMV inh -69
COc1ccccc1N1C(=O)CC(Sc2ncccc2C(=O)O)C1=O (stereo unspecified)	none
COc1ccc(NC(=O)O/N=C/c2c(C)nn(C(C)(C)C)c2C)cc1	FMDV antiviral inconclusive, HCMV inh inconclusive
CC1(CCl)CN1S(=O)(=O)c1ccccc1 (stereo unspecified)	Sm TGR inh 40µM
COc1ccc(N2CCN(C(=O)C3CCCN(S(=O)(=O)c4ccc5c(c4)CCCN5C(C)=O)C3)CC2)cc1 (stereo unspecified)	FMDV antiviral inconclusive, HCMV inh -71 (no result: FBPA Giardia inh, RE007 growth inh)
COC(=O)CSc1[nH]c2cc(C)ccc2c1[N+](=O)[O-]	none
COCCN(C(=O)c1cc(-c2ccco2)nc2ccccc12)c1c(N)n(Cc2ccccc2)c(=O)[nH]c1=O	HCMV inh -69.1 (no result: Sm TGR inh, FBPA Giardia inh)
CCCCC(=O)Nc1cccc(OCc2cc(=O)n3ccccc3n2)c1	none (no result: FBPA Giardia inh, RE007 growth inh)
CN1CCN(C(=O)c2ccc3c(c2)S(=O)(=O)c2ccccc2C3=O)CC1	HCMV inh -62.5
CS(=O)(=O)Nc1cccc(C2=NN(C(=O)c3ccco3)C(c3ccco3)C2)c1 (stereo unspecified)	none
Cc1ccc(-n2c(C)cc(C(=O)CN3CCCCC3)c2C)cc1	none
Cc1c(CCOC(=O)C23CC4(C)CC(C)(CC(C)(C4)C2)C3)sc[n+]1CC(=O)c1ccccc1	FMDV antiviral 28µM, HCMV inh -100 (no result: Sm TGR inh)
O=C(c1cc(C(F)(F)F)cc(C(F)(F)F)c1)N1CCC[C@@]2(CCN(c3ccccc3)C2)C1	none (no result: Sm TGR inh, HCMV inh, RE007 growth inh)
COc1ccc(NC(=O)CSc2nc(-c3ccco3)cc(C(F)(F)F)n2)cc1Cl	FMDV antiviral inconclusive, HCMV inh -69 (no result: FBPA Giardia inh, RE007 growth inh)
O=c1cc(CSc2nc3ccccc3[nH]2)c2ccccc2[nH]1	none
CCOc1cc(CNCC2CCCO2)cc(Br)c1OCC(N)=O (stereo unspecified)	HCMV inh -69.1
Cc1c(CCOC(=O)C23CC4CC(CC(C)(C4)C2)C3)sc[n+]1Cc1ccccc1	FMDV antiviral 16µM
Cc1nc2sc3c(c2c2nnc(SCC(=O)NCc4ccco4)n12)CCCC3	FMDV antiviral inconclusive, Sm TGR inh inconclusive
CSc1ccc(CNC(=O)C(C)n2nc(C)c3c(C)n(-c4ccccc4)nc3c2=O)cc1 (stereo unspecified)	HCMV inh -62 (no result: FBPA Giardia inh)
